Source: PubChem BioAssay (NCI)
The panel holds about 83,000 compounds, 20% with a hit somewhere; the sample as a whole holds those more often.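 Activity criterion: percent growth below 10, measured after cells in 96-well plates were exposed to a single compound concentration for 48 hours.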 Values without a mark were called inactive. Calls of active or inactive are those of the source.

What was measured:
Assay in all cases: NCI-60 one-dose screen, 48 h (100 = growth as untreated, 0 = no growth, -100 = all killed)
Conditions in all cases: 10 µM unless noted
[1] = test system: HCT-15 colon
[2] = test system: HT29 colon
[3] = test system: SNB-75 CNS
[4] = test system: SNB-19 CNS
[5] = test system: U251 CNS
[6] = test system: PC-3 prostate
[7] = test system: SK-MEL-5 melanoma
[8] = test system: UACC-62 melanoma
[9] = test system: LOX IMVI melanoma
[10] = test system: SK-MEL-28 melanoma

| Compound | growth [1] | growth [2] | growth [3] | growth [4] | growth [5] | growth [6] | growth [7] | growth [8] | growth [9] | growth [10] |
| --- | --- | --- | --- | --- | --- | --- | --- | --- | --- | --- |
| Cc1ccc(-c2nc(N3CCNCC3)c3oc(-c4ccccc4)nc3n2)cc1 | -77.7% (active) | -93.8% (active) | 85.4% | 16.7% | -98.2% (active) | -81.5% (active) | 70.9% | 91.3% | -89.1% (active) | -81.3% (active) |
| O=C(c1ccccc1)C1C(=O)N2C(=S)N(c3ccccc3)C(=O)C2C1c1ccc(Cl)cc1 (stereo not given) | 105% | 111% | 96.5% | 93.8% | 98.4% | 86.7% | 91.6% | 88% | 90.2% | 93.8% |
| O=Cc1ccc([N+](=O)[O-])s1 | 48.7% | 55.4% | 85.8% | 91.4% | 89.6% | 92.6% | 102% | 80.2% | 85.8% | 99.5% |
| CCN(CC)CCCN1C(=O)c2c(c(C)c3c(oc4cc(O)ccc43)c2C)C1=O | -79.2% (active) | -61.8% (active) | 124% | -82.8% (active) | -88.8% (active) | -67.5% (active) | -97.7% (active) | 95.2% | -93.5% (active) | -85.1% (active) |
| O=c1oc2ccccc2cc1C1=NN=C(SCc2ccccc2)SC1 | 101% | 105% | 85.7% | 103% | 92.2% | 94% | 100% | 101% | 99.7% | 109% |
| Nc1ncnc2c1N=C(c1ccc(Cl)cc1)CC(c1ccc3c(c1)OCO3)N2 (stereo not given) | 98.6% | 91.7% | 85.7% | 86.4% | 92.8% | 85.2% | 98% | 94.8% | 96.5% | 99.8% |
| COC1=CC(c2ccc[nH]2)=N/C1=C\c1[nH]c(C)c(C(=O)OCc2ccccc2)c1C | -35.4% (active) | -19.4% (active) | -21.4% (active) | 18.5% | -47% (active) | 10.4% | -99.5% (active) | -52.6% (active) | -90.6% (active) | -59.4% (active) |
| COc1ccc(C(=O)C2C(c3ccc(OC)cc3)CN(C)C23C(=O)Nc2ccccc23)cc1 (stereo not given) | 86.9% | 84.3% | 76.7% | 86% | 92.9% | 75.3% | 99.1% | 66.3% | 93% | 105% |
| COc1ccc(C(=O)Nc2ncc(Cc3ccc(F)cc3)s2)cc1 | 11.5% | 9.92% (active) | 23.9% | 31.2% | 28.6% | 27.6% | -4.84% (active) | 30.1% | 20% | 48.7% |
| CC(=O)N1N=C(c2ccc(Nc3nc(Nc4ccc(Cl)cc4)nc(Nc4ccc(Cl)cc4)n3)cc2)CC1c1ccco1 (stereo not given) | 85.7% | 97.8% | 112% | 101% | 81.7% | 87.6% | 75.9% | 89.9% | 95.7% | 111% |
| CCn1c(=S)[nH]c2c(=O)n(C)c(=O)n(C)c21 | 101% | 112% | 96.2% | 100% | 95.9% | 100% | 106% | 116% | 98.8% | 109% |
| CCN1C(=O)N(CC)C2C1NN=c1s/c(=C\c3ccc(Cl)cc3Cl)c(=O)n12 (stereo not given) | 9.51% (active) | 2.8% (active) | 19.7% | 27.9% | 11% | 24.6% | -20.8% (active) | 28.9% | 18.3% | 66.1% |
| O=C1Nc2ccccc2[C@]12CC(c1ccccc1)=NN2 | 31.6% | 15.8% | 62.2% | 52.7% | 38.9% | 38.5% | 30.2% | 19.5% | 40.2% | 59.2% |
| Cc1nc(N2CCOCC2)sc1S(N)(=O)=O | 105% | 102% | -0.593% (active) | 102% | 92.9% | 92.3% | 100% | 94% | 95.8% | 104% |
| COc1ccccc1Nc1nc2c(s1)C1=CC[C@H]3[C@@H]4CC[C@H]([C@H](C)CCCC(C)C)[C@@]4(C)CC[C@@H]3[C@@]1(C)CC2 | 103% | 101% | 97.6% | 104% | 113% | 92.7% | 100% | 96.7% | 94% | 110% |
